In the library only some 4.1% were active in any assay of this set; here they are far more common.
hcDAF-12 act: H. contortus DAF-12 nuclear receptor activators, primary screen, cell-based, luminescence, HEK293, lit1-tk-luc reporter | activation, % at 6.8 µM | HEK293 hcDAF-12 lit1-tk-luc reporter; 0% DMSO, 100% Δ7-dafachronic acid | 370,000 compounds, 1.4% hits;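 active = activation above the mean of all tested compounds plus 3 SD, cut at about 5.5% in these data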
ssDAF12 agonist: S. stercoralis DAF-12 nuclear receptor activators, primary screen, cell-based, luminescence, HEK293, GRIP1 co-expression, lit1-tk-luc | Nuclear hormone receptor DAF-12 (Strongyloides stercoralis) | HEK293 ssDAF-12/GRIP1 lit1-tk-luc reporter; % of 3 µM dafachronic acid response | activation, % at 6.8 µM | 370,000 compounds, 1% hits | AID 652126, 2013;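 active = activation above the mean over all tested compounds plus 3 SD, cut at about 0.9% in these data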
hgDAF-12 ag: H. glycines DAF-12 receptor agonists, primary screen, cell-based, luminescence, HEK293, GAL4 fusion, UAS-luciferase. activation, % at 6.8 µM. 370,000 compounds, 1.8% hits. Nuclear hormone receptor DAF-12 (Heterodera glycines), GAL4 fusion. HEK293 GAL4-hgDAF12 UAS-luciferase reporter, agonist luminescence; normalized to butyrate control. AID 687014, 2013;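 active = activation above a cutoff set at the mean of all screened compounds plus 3 SD, cut at about 10% in these data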
DAX1 inh-1: DAX1 (NR0B1) inhibitors on StAR promoter, primary screen, cell-based, luminescence, SF-1 (NR5A1), full-length DAX-1. inhibition, % at 6.8 µM. AID 652010, 2013. 370,000 compounds, 1.1% hits. HEK293T StAR-luciferase reporter, SF-1/DAX-1 repression relief;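 active = inhibition above the mean over all tested compounds plus 3 SD, cut at about 3.6% in these data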;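 note: higher inhibition means more luminescence from relief of DAX-1 repression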
DAX1 inh-2: DAX1 (NR0B1) inhibitors, primary screen, cell-based, HEK293, Gal4-DAX1, luciferase luminescence; inhibition, % at 6.75 µM; Nuclear receptor subfamily 0 group B member 1 (Homo sapiens), P51843; 340,000 compounds, 0.99% hits; HEK293 Gal4-DAX1 luciferase reporter; AID 504766, 2011;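 active = inhibition above the mean over all tested compounds plus 3 SD, cut at about 4.2% in these data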;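 note: inhibition shows as a rise in luminescence from relieved DAX1 repression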
DAX1 inh confirm: DAX1 (NR0B1) inhibitors relieving SF-1 repression, confirmation, cell-based, luminescence, HEK293T, full-length DAX-1, SF-1 activated StAR promoter | shares compounds with DAX1 inh-1 | HEK293T StAR-promoter luciferase reporter, SF-1/DAX-1 repression | inhibition, % at 6.8 µM | 2,400 compounds, 87% hits | AID 652134, 2013;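 active = inhibition above the average of every tested compound plus 3 SD, cut at about 3.8% in these data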
Target sequence (P51843 whole entry, looked up): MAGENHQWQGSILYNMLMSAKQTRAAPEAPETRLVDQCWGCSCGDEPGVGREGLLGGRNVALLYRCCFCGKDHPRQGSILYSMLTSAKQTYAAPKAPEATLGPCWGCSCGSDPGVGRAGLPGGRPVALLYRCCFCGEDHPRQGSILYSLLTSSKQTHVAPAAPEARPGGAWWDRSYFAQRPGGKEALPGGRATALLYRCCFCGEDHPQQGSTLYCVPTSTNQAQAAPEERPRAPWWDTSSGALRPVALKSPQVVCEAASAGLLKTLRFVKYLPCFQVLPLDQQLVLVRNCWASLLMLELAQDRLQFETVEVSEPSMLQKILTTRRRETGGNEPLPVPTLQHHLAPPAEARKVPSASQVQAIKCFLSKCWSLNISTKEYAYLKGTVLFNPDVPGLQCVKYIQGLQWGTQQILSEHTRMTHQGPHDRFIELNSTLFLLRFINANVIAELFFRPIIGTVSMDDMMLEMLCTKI
SF1 AF2mut Luc: StAR reporter signal changes without DAX1, counter-screen for DAX1 inhibitor project, cell-based, luminescence, AF-2 mutant SF-1, transactivation | shares compounds with DAX1 inh-1 | HEK293 StAR-luciferase, SF-1 AF2 mutant | inhibition, % at 6.8 µM | 2,400 compounds, 78% hits | AID 652136, 2013;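 active = inhibition above the mean of all tested compounds plus 3 SD, cut at about 3% in these data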
Hits are given with their value; 0 = inactive; - = no result shown.

SMILES	hcDAF-12 act	ssDAF12 agonist	hgDAF-12 ag	DAX1 inh-1	DAX1 inh-2	DAX1 inh confirm	SF1 AF2mut Luc
CC(C)(C)NC(=O)C[C@H]1C[C@H](C(=O)N2CCCCC2)[C@@]2(CCc3ccccc3)c3[nH]c4cc(-c5ccco5)ccc4c3CCN2C1=O	0	0	0	6.1	0	0	0
Cc1ccc2c(Cl)c(C(=O)NC3CC3)sc2c1	0	0	0	5.9	0	4.4	0
Nc1c(C(=O)C2CC2)sc2nc3c(cc12)CCC3	0	0	11	4.7	0	9.8	10.0
CC(Nc1nc(-c2ccccc2)nc2ccccc12)c1ccccc1 (stereo not drawn)	0	0	0	4.7	0	7.3	0
Cc1ccccc1Nc1nc(N)nc(CSc2ccc(F)cc2)n1	0	0	12	6.7	7.5	11	4.6
Cc1ccc(NC(=O)CCC(=O)c2cccs2)c(Br)c1	0	0	0	8.0	0	7.6	5.5
CN1CCN(C(=O)/C=C/c2ccc3c(c2)OCO3)CC1	0	0	0	0	0	-	-
COc1ccccc1C(=O)NC1CCCCN(C)C1=O (stereo not drawn)	0	0	0	0	-	-	-
O=c1cccc(-c2ccc3ccccc3c2)o1	0	0	0	6.6	-	5.0	3.1
CCOC(=O)C1=CCN(S(=O)(=O)c2ccc(C)cc2)C1c1ccccc1F (stereo not drawn)	0	0	0	0	-	-	-
CCCN1CCCCC(NC(=O)c2ccccc2C)C1=O (stereo not drawn)	0	0	0	0	-	-	-
COc1ccc(/C=C/c2cc(C(=O)O)c3ccccc3n2)cc1	6.0	1.0	13	4.5	0	9.8	3.2
Cn1c(=O)c2cc(S(=O)(=O)N3CCN(CCO)CC3)ccc2n(C)c1=O	0	0	0	0	-	-	-
N#Cc1c(NC(=O)c2ccco2)sc2c1CCC2	0	0	11	9.4	0	9.1	3.7
COC(=O)C1=C(NC(C)=O)CCS1	0	0	0	0	0	-	-
COc1ccc(-n2nc3cc(C)c(N)cc3n2)cc1Cl	0	0	0	0	0	-	-
O=C(O)CN1C(=O)CSc2ccccc21	0	0	0	0	0	-	-
Cc1cc(C(=O)COC(=O)c2ccc(O)cc2O)c(C)n1C(C)C	0	0	12	7.3	0	9.8	5.0
O=C(CSc1nnc(-c2ccccc2Br)o1)N1CCOCC1	0	0	0	0	0	-	-
COc1ccc(-c2coc3cc(OC4OC(CO)C(O)C(O)C4O)cc(O)c3c2=O)cc1 (stereo not drawn)	0	0	11	11	0	11	5.7
O=c1oc(Nc2ccccc2Cl)nc2ccccc12	0	0	11	4.8	0	10	3.8
Cc1ccc(NC(=O)c2cc(-c3cc(Cl)ccc3O)n[nH]2)cc1C	0	0	0	0	0	-	-
Cc1csc(=O)n1CC(=O)OCC(=O)Nc1ccc(Cl)cc1F	0	0	0	0	0	-	-
Cc1ccc(C)c(NC(=O)c2ccccn2)c1	0	0	0	0	0	-	-
COC(=O)[C@@]12CCCCC=C1N(CCc1ccc(Cl)cc1)C(=O)[C@H]2CC(=O)NCc1ccc(C)o1	0	0	0	0	-	-	-
SMILES	hcDAF-12 act	ssDAF12 agonist	hgDAF-12 ag	DAX1 inh-1	DAX1 inh-2	DAX1 inh confirm	SF1 AF2mut Luc
COc1cc(Nc2cc(C)n(-c3cc(OC)cc(OC)c3)c(=O)c2)cc(OC)c1	0	0	0	0	-	-	-
O=C(CSc1nnc(-c2ccc(Br)cc2)o1)Nc1cccc(C(=O)O)c1	0	0	0	5.0	0	6.1	5.4
O=c1oc(Nc2cccc(Cl)c2)nc2ccccc12	0	0	0	5.4	0	10	4.8
Cc1cc(C)n(C(=O)c2c([N+](=O)[O-])c(C)nn2C)n1	0	0	0	0	0	-	-
CCCCCCCCN1C(=O)[C@@H](CC(=O)NCCCOCCCC)C[C@@]2(C(=O)OC)C1=C[C@H](C(C)(C)C)O[C@@H]2C	0	0	0	0	-	-	-
Cc1ccc(NC(=O)C2(C)CCN2C2Cc3ccccc3C2)cc1 (stereo not drawn)	0	0	0	0	-	-	-
Nc1nc(N)c(N=Nc2ccccc2)c(=O)[nH]1	0	0	0	5.7	0	5.5	3.2
O=C(NC1CCCCC1)c1ccc(-c2cccc([N+](=O)[O-])c2)o1	0	0	0	7.9	0	11	4.1
O=C(Nc1nc(=O)c2ccccc2s1)c1ccccc1	0	0	0	0	0	-	-
COc1ccc(C(CNC(=O)c2ccc(Cl)c(NC(=O)c3cccs3)c2)N2CCCC2)cc1 (stereo not drawn)	0	0	0	4.8	0	3.9	0
C=CCN1C(=O)c2n[nH]c(C(C)C)c2C1c1ccc(C)cc1 (stereo not drawn)	0	0	0	0	-	-	-
CCCc1cc(=O)oc2cc(C)cc(OCC(=O)N3C[C@H]4C[C@@H](C3)c3cccc(=O)n3C4)c12	0	0	0	0	-	-	-
Cn1ccsc1=NC(=O)c1ccccc1F	0	0	0	0	0	-	-
Cc1ccc(Cl)cc1NC(=O)COC(=O)Cn1cnc2c1c(=O)n(C)c(=O)n2C	0	0	0	0	0	-	-
COC(=O)CC1COc2ccccc2N1C(=O)c1ccc(OC)cc1 (stereo not drawn)	0	0	0	0	0	-	-
CCCCC[C@H](C)N1C[C@H](COCc2ccccc2)Oc2cc(N3CCC[C@@H]3COC)ccc2S1(=O)=O	0	0	0	5.4	-	0	0
COc1cccc(C(NC(C)=O)c2nc(-c3ccc(F)cc3OC)cs2)c1 (stereo not drawn)	0	0	0	5.8	-	6.6	3.3
C=CCNC(=O)c1ccc2c3n(nc2c1)-c1ccccc1CO3	0	0	0	0	0	-	-
Cc1ccc(NC(=O)O/N=C/c2c(C)nn(C(C)(C)C)c2C)cc1Cl	0	0	0	0	0	-	-
O=C(NCCc1ccc(F)cc1)c1ccc([N+](=O)[O-])cc1	0	0	0	6.7	0	7.3	3.9

Compound activity deposited in PubChem by The Scripps Research Institute Molecular Screening Center.
